# CYP2C19 act – human CYP2C19 activators, primary screen, biochemical, luminescence; Cytochrome P450 2C19 (Homo sapiens), P33261; recombinant CYP2C19, luciferin-H EGE luminescence; hits give high values; 0 = fully inhibited enzyme, 1 = untreated enzyme; activation factor at 5 µM; 96,000 tested, under 10 active; AID 1025, 2008;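 active = activation factor of at least 2 at 5 µM in the primary screen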;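 also: 0 = wells with 2.5 mM tranylcypromine and 1 = vehicle-only wells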
# Target sequence (P33261 whole entry, looked up): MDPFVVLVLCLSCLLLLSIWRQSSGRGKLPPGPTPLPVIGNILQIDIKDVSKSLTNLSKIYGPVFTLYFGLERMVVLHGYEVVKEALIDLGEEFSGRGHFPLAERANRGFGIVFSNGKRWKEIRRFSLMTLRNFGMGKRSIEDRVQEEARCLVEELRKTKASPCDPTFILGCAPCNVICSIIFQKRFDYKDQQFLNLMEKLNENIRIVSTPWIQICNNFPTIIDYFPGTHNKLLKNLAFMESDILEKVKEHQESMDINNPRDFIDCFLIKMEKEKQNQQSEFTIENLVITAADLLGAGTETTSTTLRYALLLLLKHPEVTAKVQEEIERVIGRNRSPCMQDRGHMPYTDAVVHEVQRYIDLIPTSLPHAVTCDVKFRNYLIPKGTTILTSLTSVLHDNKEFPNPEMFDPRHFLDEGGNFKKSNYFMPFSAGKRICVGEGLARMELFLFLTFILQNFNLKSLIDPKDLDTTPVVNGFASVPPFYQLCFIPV
# CYP2C9 act – human CYP2C9 activators, primary screen, biochemical, luminescence; 96,000 tested, 1.4% active; activation factor at 5 µM; recombinant CYP2C9, luciferin-H conversion; hits give high values; factor 1 = untreated enzyme, 0 = blocked; AID 1024, 2008; Cytochrome P450 2C9 (Homo sapiens), P11712;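 active = activation factor of 2 or more for CYP2C9 at a 5 µM dose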;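 also: 0 = sulfaphenazole-blocked wells and 1 = vehicle-only wells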
# CYP2C9 inh – blockers of cytochrome P450 2C9 activity – biochemical, luminescence, ADME assay, primary screen | CYP2C9 Supersomes, luciferin-H conversion | 96,000 tested, 20% active | inhibition, % at 5 µM;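 active = blocking of liver enzyme CYP2C9 beyond about 50% at 5 µM, limit read from the data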
# CYP2C19 inhib – blockers of cytochrome P450 2C19 activity – biochemical, luminescence, ADME assay, primary screen. CYP2C19 Supersomes, luciferin-H EGE luminescence, 30 min. inhibition, % at 5 µM. 96,000 tested, 21% active. AID 778, 2007;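 active = CYP2C19 inhibition above a set limit at 5 µM in the primary screen, cut at about 50% in these data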;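 also: plate controls were negative control wells for no effect and 2.5 mM tranylcypromine positive control for full effect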
# Cav32 inh – Cav3.2 calcium influx blockers – cell-based, Fluo-4 calcium fluorescence, FDSS, MLSMR library, primary screen | 100,000 tested, 4% active | B-score at 10 µM | Cav3.2-expressing cells; hits give low values;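 active = single-dose well whose peak fluorescence ratio is a statistical outlier from its plate by either plate-standardised score or position-corrected B-score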
# PTK2B oligo ant – antagonists of Pyk2 self-association, primary screen, Q293 cells, FERM NanoBiT luminescence, HTS | Protein-tyrosine kinase 2-beta (Homo sapiens), Q14289 | hits give low values | z-score (the deposit names both 25 µM and 10 µM) | 99,000 tested, 0.83% active | AID 1347419, 2020;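 active = Z-score of -3 or lower, scaled per plate to the spread of control and sample wells; inactive = z-score above -3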;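 also: negative z-score means lost luminescence so less FERM oligomerization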
# An asterisk follows results filed as active; · = no result given. Rows were chosen to be rich in hits. Some 27% of all compounds tested hit in one or more screens of this group.
SMILES,CYP2C19 act,CYP2C9 act,CYP2C9 inh,CYP2C19 inhib,Cav32 inh,PTK2B oligo ant
Cc1ccc(S(=O)(=O)CC(=O)N(C)C)cc1,·,·,·,·,·,1.5
COCc1nnc(NC(=O)c2ccc(S(=O)(=O)N(C)c3ccccc3)cc2)o1,0.9,0.2,77*,5,-0.56,·
Cc1ccc(N(CC(=O)N/N=C/c2cc(C)n(-c3ccccc3)c2C)S(C)(=O)=O)c(C)c1,0.8,0.8,21,18,-6.7*,0.91
CCOC(=O)/C(C#N)=C1/SC(CC)C(=O)N1c1ccc(C)cc1 (stereo not drawn),0.1,0.4,55*,91*,0.23,0.47
CCN(CC)S(=O)(=O)c1cccc(-c2nnc(SCC(=O)NC3CCCCCCC3)n2N)c1,0.5,0.2,79*,52*,-2.2,-0.46
CCOC(=O)c1c(C)[nH]c(C)c1-c1ccccc1OC,0.3,0.6,40,67*,·,0.91
COc1ccccc1N1CCN(C(=O)CCc2ccc(S(=O)(=O)NC(C)C)cc2)CC1,1,0.7,33,5,0.5,-0.78
CC(=O)c1ccc(OCC(O)CN2CCN(Cc3ccccc3)CC2)cc1 (stereo not drawn),1.1,1,-3,-12,0.39,·
Cc1cccc(C(=O)N2c3ccccc3C(=O)OC2c2ccc3c(c2)OCO3)c1 (stereo not drawn),0.7,0.4,58*,27,·,-0.65
CCc1cc(=O)oc2cc(OC(C)C(=O)O)c(Cl)cc12 (stereo not drawn),1.1,0.8,21,-12,0.2,0.11
Cc1cccc(C)c1NC(=O)C1C2C=CC(C2)C1C(=O)NCc1ccccn1 (stereo not drawn),1,1,-1,4,-0.11,0.83
CC(=O)c1oc2ccccc2c1N,0.9,0.9,6,12,0.066,0.56
CCOc1ccccc1NC(=O)CSc1nnnn1-c1ccccc1,0.6,0.8,21,40,-2.3,-1.3
O=C(NC1CCCC1)C(c1ccccc1)N(Cc1ccco1)C(=O)Cc1cccs1 (stereo not drawn),·,·,·,·,-6.2*,-0.37
CC1(C)Cc2c(c(N3CCOCC3)nc3snc(Br)c23)CO1,0.9,0.3,67*,10,-1.3,-0.63
CC1CCN(S(=O)(=O)c2ccc(Cl)cc2Br)CC1,0.3,1.7,-71,68*,-0.68,-0.24
O=C(c1ccco1)N1CCN(C(=O)C2CCN(S(=O)(=O)c3cccs3)CC2)CC1,1,1,-3,1,0.71,0.02
COC(=O)c1cccc(C23CC4(C2)[C@H](CN(Cc2cccnc2)[C@@H]4c2ccccc2)C3c2ccccc2)c1 (stereo partly drawn),·,·,·,·,0.38,·
O=C(CN1CCCC1)Nc1ccccc1Cl,0.9,0.8,18,7,0.85,0.63
CC(=O)c1cccc(NC(=O)C(OC(=O)/C=C/c2ccc3c(c2)OCO3)c2ccccc2)c1 (stereo not drawn),0.2,0.1,95*,76*,-2.6,0.55
COc1ccc(CCNC(=O)C2CC(c3ccc(C(F)(F)F)cc3)=NO2)cc1 (stereo not drawn),·,·,·,·,-2.1,·
CC(C)(C)S(=O)c1cccs1 (stereo not drawn),1,1,3,4,0.4,1.9
Cc1ccnc(NC(=O)COc2ccc3oc4c(c3c2)CCCC4)c1,·,·,·,·,-0.4,-1
CCCCCn1c(=O)[nH]c2cc(C(=O)NCCN(CC)CC)ccc2c1=O,0.8,0.9,14,21,0.59,-0.46
Cc1ccc(/C(N)=N/OC(=O)c2cccs2)cc1,·,·,·,·,·,0.62
SMILES,CYP2C19 act,CYP2C9 act,CYP2C9 inh,CYP2C19 inhib,Cav32 inh,PTK2B oligo ant
CS(=O)(=O)N(Cc1ccccc1)c1ccc(C(=O)N2CCN(c3cccc(Cl)c3)CC2)cc1,0.1,0,98*,92*,-3.2,-0.17
O=C(CSC1=NCCS1)Nc1ccc(S(=O)(=O)N2CCCCCC2)cc1,0.6,0.4,62*,39,-4.4*,0.75
COc1ccc2c(c1)CCc1c(C(=O)N3CCCc4ccccc43)noc1-2,0.1,0.3,75*,90*,-2.6,-2.7
COc1cccc(NC(=O)CN2CCN(c3ccc(F)cc3)CC2)c1,0.8,0.7,33,15,·,2.1
Cc1ccc(NCCNc2ccc(C)cc2)cc1,0,0.9,12,100*,-0.49,0.99
CS(=O)(=O)N(CC(=O)N1CCN(c2cccc(Cl)c2)CC1)c1cccc(F)c1,1,1,-1,-5,-6.3*,0.71
Cn1c(=O)cc(SCC(=O)N2CCN(Cc3ccc4c(c3)OCO4)CC2)c2ccccc21,0.8,0.5,52*,24,0.71,0.47
CCn1c(COc2ccccc2)nnc1SCC(=O)Nc1cc(C)ccc1OC,0.5,2.1*,-108,46,-1.3,-0.14
N#C/C(=C\c1cn[nH]c1-c1ccccc1)C(=O)NC1CCCCCC1,1,2*,-98,-3,-2.9,-0.2
COc1ccc(CCN2CC34C=CC(O3)C(C(=O)NCc3ccccc3Cl)C4C2=O)cc1OC (stereo not drawn),1,1,4,5,0.81,2.2
CCOc1ccc(C(=O)N2CCN(c3ccccc3)CC2)cc1OCC,0.6,0.6,41,39,0.081,0.98
COc1cccc(OC)c1C(=O)N1CCN=C1SCc1cccnc1,0.6,0.8,16,44,-1.1,-0.33
CC(C)CSc1nc2ccccc2n1CC(N)=O,0.9,1.1,-12,7,0.66,1.3
Cc1sc2nc(CN(C(=O)c3cccs3)C3CCCC3)[nH]c(=O)c2c1C,0.9,0.3,74*,12,-4.8*,-1.9
O=C(NCC1CCS(=O)(=O)C1)Oc1ccccc1 (stereo not drawn),0.8,1.1,-5,16,·,-0.45
Cc1cc(C(=O)OCC(=O)Nc2ccc(F)cc2)c(C)o1,0.4,1.1,-10,61*,0.14,0.13
CCOc1ccc(N(CC(=O)NCc2cccs2)S(=O)(=O)c2c(C)noc2C)cc1,0.1,0.3,69*,86*,-2.1,·
CCOC(=O)c1c(C)n(C)c2cc(Br)c(C)cc12,1,1,5,2,0.43,-0.56
Cn1c(=O)c2cc(NC(=O)c3ccccc3Cl)c(=O)oc2n(C)c1=O,1,0.8,18,-1,-0.02,0.51
CCOc1ccc2nc(NC(=O)CCC(=O)c3cccs3)sc2c1,1,1,2,3,-0.0019,0.87
O=C(C(Cc1ccccc1)n1cccc1)N1CCCCCC1 (stereo not drawn),0.3,0.6,37,69*,-1,·
CCCCNC(=O)c1ccc2c(c1)ncn2C1CCCCC1,1,0.9,6,2,0.65,0.4
CCS(=O)(=O)c1ccc2oc(SCC(=O)NC34CC5CC(CC(C5)C3)C4)nc2c1,0.5,0.6,37,48,-7.2*,-0.47
CCOc1ccc2nc(SCC(=O)N(C)C)[nH]c2c1,0.8,0.9,14,19,-0.036,0.03
CCOC(=O)c1cccc(NC(=O)CSc2nc(N)cc(N)n2)c1,0.4,0.2,78*,64*,-0.52,-1.6
CCOC(=O)c1nnn(-c2ccccc2C#N)c1C,1.2,1.7,-70,-17,0.041,0.66
